# Assay results published in PubChem BioAssay (EPA / NIEHS).
# Inconclusive results are not listed. Activity calls are given as the source filed them. The calls were made as follows: active = hit-call score of the fitted dose curve at least 0.9, where 1 is the maximum; inconclusive = response in the unintended direction; inactive = score below 0.9.
# Key:
# [1] = biological target: Androgen receptor (Homo sapiens) (UniProt P10275); assay: ATG_AR_TRANS: Attagene TRANS-FACTORIAL HepG2 Assay for human Androgen Receptor (AR) (AID 2282973); conditions: HepG2 Attagene TRANS-FACTORIAL AR reporter transcription
# Summary of the method: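 Chimeric nuclear receptor–Gal4 activity was assessed in human HepG2 hepatocytes after 24 h chemical dosing. Induced reporter mRNA was detected via labelled RT-PCR fragments on capillary electrophoresis, and gain of signal was analysed against DMSO.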
# [2] = biological target: rat CYP2D1, Cyp2d1 (gene 266684) (UniProt P10633); assay: NVS_ADME_rCYP2D1: NovaScreen (NVS) CYP450-related Enzyme Activity (ADME) Assay for rat CYP2D1 (AID 2283122)
# Summary of the method: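 Cell-free fluorescence enzyme-activity assay on extracted rat CYP2D1 protein, read 0.75 h after dosing. Primary screen in duplicate at 10 uM; qualifying chemicals then run in concentration-response to 20 uM max, loss-of-signal versus acetonitrile baseline.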
# [3] = biological target: Bile acid receptor (Homo sapiens) (UniProt Q96RI1); assay: NVS_NR_hFXR_Agonist: NovaScreen (NVS) Nuclear Receptor Binding Assay for human Farnesoid X Receptor Agonism (FXR) (AID 2283347)
# Summary of the method: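 Cell-free TR-FRET binding assay with extracted human FXR protein, agonist format, read 1 h after dosing. Primary screen at 25 uM single concentration in duplicate, actives retested in concentration series; gain of signal versus DMSO.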
# rat CYP2B1, gene 24300 = assay: NVS_ADME_rCYP2B1: NovaScreen (NVS) CYP450-related Enzyme Activity (ADME) Assay for rat CYP2B1 (AID 2283117)
# Summary of the method: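 Recombinant rat CYP2B1 with fluorogenic substrate, read at 0.75 h. Primary screen in duplicate at 10 uM; compounds meeting threshold (e.g., 30% inhibition) re-run in concentration-response up to 20 uM. Fitted against acetonitrile control.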
# [4] = biological target: human p21 Activated Kinase 4 (PAK4), PAK4 (gene 10298) (UniProt O96013); assay: NVS_ENZ_hPAK4: NovaScreen (NVS) Enzymatic Assay for human p21 Activated Kinase 4 (PAK4) (AID 2283189)
# Summary of the method: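 Cell-free recombinant human PAK4 activity assay; fluorescent substrate and product separated by electrophoretic mobility shift, read 1 h after dosing. Initially tested in duplicate at 25 uM, relative to DMSO baseline.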
# [5] = biological target: human Acetylcholinesterase (AChE), ACHE (gene 43) (UniProt P22303); assay: NVS_ENZ_hAChE: NovaScreen (NVS) Enzymatic Assay for human Acetylcholinesterase (AChE) (AID 2283129)
# Summary of the method: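 Cell-free colorimetric enzyme-activity assay; compounds read 0.33 hour after dosing, loss of signal vs DMSO baseline. Primary screen in duplicate at 25 uM single concentration, with active compounds retested in concentration series.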
# [6] = biological target: human Raf-1 Proto-Oncogene, serine/threonine Kinase (RAF1), RAF1 (gene 5894) (UniProt P04049); assay: NVS_ENZ_hRAF1: NovaScreen (NVS) Enzymatic Assay for human Raf-1 Proto-Oncogene, serine/threonine Kinase (RAF1) (AID 2283216)
# Summary of the method: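 Cell-free recombinant kinase with specific fluorescent substrate, product separated by electrophoretic mobility shift; read 1 h after dosing. Primary screen at 25 uM in duplicate; hits then run in concentration-response up to 50 uM, fitted as loss of signal versus DMSO.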
# [7] = biological target: human Androgen Receptor (AR), AR (gene 367) (UniProt P10275); assay: ATG_hAR_XSP1: Attagene TRANS-FACTORIAL Multi-Species (XSP1) HepG2 Assay for human Androgen Receptor (AR) (AID 2283785)
# Description: ATG_XSP1_multi-species_TRANS is a cell-based, multiplexed assay created by modifying the existing Attagene TRANS-FACTORIAL system to include a panel of nuclear receptors from some or all the following species: human (Homo sapiens), mouse (Mus musculus), frog (Xenopus laevis), zebrafish (Danio rerio), chicken (Gallus gallus), and turtle (Chrysemys picta). The ECOTOX-FACTORIAL format uses HepG2, a human liver cell line, with measurements taken at 24 hours after chemical dosing in a 24-well plate. Xsp1 included 3 nM 6-alpha-fluorotestosterone to partially stimulate the androgen receptor.ATG_hAR_XSP1 is one of 29 assay components measured or calculated from the ATG_XSP1_multi-species_TRANS assay. It is designed to make measurements of mRNA induction, a form of inducible reporter, as detected with fluorescence intensity signals by Reverse transcription polymerase chain reaction (RT-PCR) and Capillary electrophoresis technology.The assay endpoint ATG_hAR_XSP1 was analyzed in the positive analysis fitting direction relative to DMSO as the negative control and baseline of activity. […] Furthermore, this assay endpoint can be referred to as a primary readout, because this assay has produced multiple assay endpoints where this one serves a reporter gene function. […]
# [8] = biological target: human Caspase 10 (CASP10), CASP10 (gene 843) (UniProt Q92851); assay: NVS_ENZ_hCASP10: NovaScreen (NVS) Enzymatic Assay for human Caspase 10 (CASP10) (AID 2283133)
# Summary of the method: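 Recombinant human caspase-10 from E. coli, cell-free fluorogenic substrate assay read 1 h after dosing. Primary duplicate screen at 25 uM; hits (e.g. ≥30% inhibition) run singly in concentration-response up to 50 uM, normalised to DMSO.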
# [9] = biological target: human Fibroblast Growth Factor Receptor 1 (FGFR1), FGFR1 (gene 2260) (UniProt P11362); assay: NVS_ENZ_hFGFR1: NovaScreen (NVS) Enzymatic Assay for human Fibroblast Growth Factor Receptor 1 (FGFR1) (AID 2283159);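 also: hits lower the signal so potencies describe inhibitors of the kinase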
# Summary of the method: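 Cell-free recombinant kinase with fluorescent substrate, product separated by electrophoretic mobility shift; read 1 hour after dosing, loss of signal relative to DMSO. Initial screen in duplicate at 25 uM, actives followed in concentration series.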
# [10] = biological target: human Protein Tyrosine Phosphatase Receptor Type C (PTPRC), PTPRC (gene 5788) (UniProt P08575); assay: NVS_ENZ_hPTPRC: NovaScreen (NVS) Enzymatic Assay for human Protein Tyrosine Phosphatase Receptor Type C (PTPRC) (AID 2283212)
# Summary of the method: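 Yeast-extracted human PTPRC used in a cell-free colorimetric enzyme activity read-out, 1 h after dosing. Primary screen in duplicate at 25 uM; actives rerun in concentration-response up to 50 uM, DMSO as baseline.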
# [11] = biological target: human CYP4F12, CYP4F12 (gene 66002) (UniProt Q9HCS2); assay: NVS_ADME_hCYP4F12: NovaScreen (NVS) CYP450-related Enzyme Activity (ADME) Assay for human CYP4F12 (AID 2283111)
# Summary of the method: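 Cell-free fluorescence assay of recombinant human CYP4F12 activity on a specific substrate, read 0.5 h after dosing. Primary screen in duplicate at 10 uM, then concentration series for actives; loss of signal fitted against acetonitrile negative control.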
# [12] = biological target: human Aurora Kinase A - serine/threonine-protein Kinase 6 (AurA), AURKA (gene 6790) (UniProt O14965); assay: NVS_ENZ_hAurA: NovaScreen (NVS) Enzymatic Assay for human Aurora Kinase A - serine/threonine-protein Kinase 6 (AurA) (AID 2283142)
# Summary of the method: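 Cell-free enzymatic assay with human Aurora A, 1 hour after dosing. Fluorescent substrate turnover detected after electrophoretic mobility shift separation of substrate and product. Screened at 25 uM, actives retested in concentration-response up to 50 uM.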
# [13] = biological target: rat Acetylcholinesterase (AChE), Ache (gene 83817) (UniProt P37136); assay: NVS_ENZ_rAChE: NovaScreen (NVS) Enzymatic Assay for rat Acetylcholinesterase (AChE) (AID 2283233)
# Summary of the method: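 Rat brain membrane acetylcholinesterase activity measured colorimetrically 0.33 h after compound addition, loss of signal relative to DMSO. Primary screen in duplicate at 25 uM; actives re-run as concentration-response with 50 uM top concentration.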
# [14] = biological target: rat Monoamine Oxidase, MAO-B, Peripheral (MAOBP), Maob (gene 25750) (UniProt P19643); assay: NVS_ENZ_rMAOBP: NovaScreen (NVS) Enzymatic Assay for rat Monoamine Oxidase, MAO-B, Peripheral (MAOBP) (AID 2283242)
# [15] = biological target: bovine Gamma-Aminobutyric Acid Type A Receptor BDZ, alpha 1 site (GABARa1), GABRA1 (gene 780973) (UniProt P08219); assay: NVS_LGIC_bGABARa1: NovaScreen (NVS) Ligand-Gated Ion Channel Assay for bovine Gamma-Aminobutyric Acid Type A Receptor BDZ, alpha 1 site (GABARa1) (AID 2283321)
# Summary of the method: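 Radioligand competition binding on bovine cortical membranes, 0.75 h, filter-based scintillation counting. Primary single concentration 25 uM in duplicate; actives rerun in concentration-response to 50 uM max. Loss of signal fitted versus DMSO.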
# [16] = biological target: rat Gamma-Aminobutyric Acid Type A Receptor BDZ, alpha 6 site (GABARa6), Gabra6 (gene 29708) (UniProt P30191); assay: NVS_LGIC_rGABARa6: NovaScreen (NVS) Ligand-Gated Ion Channel Assay for rat Gamma-Aminobutyric Acid Type A Receptor BDZ, alpha 6 site (GABARa6) (AID 2283339)
# Summary of the method: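 Rat cerebellar membranes; radioligand binding, filtration and scintillation counting, read 1 h after dosing. Single-concentration duplicate screen at 25 uM, then concentration-response up to 50 uM for actives; loss of signal fitted versus DMSO baseline.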
# [17] = biological target: rat Monoamine Oxidase, MAO-B, Central (MAOBC), Maob (gene 25750) (UniProt P19643); assay: NVS_ENZ_rMAOBC: NovaScreen (NVS) Enzymatic Assay for rat Monoamine Oxidase, MAO-B, Central (MAOBC) (AID 2283238)
# Summary of the method: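 MAO-B activity in rat brain tissue preparation, cell-free, measured radiometrically by scintillation counting 1.17 h after dosing. Screened in duplicate at 25 uM; actives then in concentration-response up to 50 uM. Loss of signal versus DMSO scored.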
# [18] = biological target: Voltage-dependent N-type calcium channel subunit alpha-1B (Rattus norvegicus) (UniProt Q02294); assay: NVS_IC_rCaChN: NovaScreen (NVS) Ion Channel Assay for rat Calcium Channel, Type N (CaChN) (AID 2283317)
# human Raf-1 Proto-Oncogene, serine/threonine Kinase (RAF1), RAF1 (gene 5894), sequence (P04049 whole entry, looked up): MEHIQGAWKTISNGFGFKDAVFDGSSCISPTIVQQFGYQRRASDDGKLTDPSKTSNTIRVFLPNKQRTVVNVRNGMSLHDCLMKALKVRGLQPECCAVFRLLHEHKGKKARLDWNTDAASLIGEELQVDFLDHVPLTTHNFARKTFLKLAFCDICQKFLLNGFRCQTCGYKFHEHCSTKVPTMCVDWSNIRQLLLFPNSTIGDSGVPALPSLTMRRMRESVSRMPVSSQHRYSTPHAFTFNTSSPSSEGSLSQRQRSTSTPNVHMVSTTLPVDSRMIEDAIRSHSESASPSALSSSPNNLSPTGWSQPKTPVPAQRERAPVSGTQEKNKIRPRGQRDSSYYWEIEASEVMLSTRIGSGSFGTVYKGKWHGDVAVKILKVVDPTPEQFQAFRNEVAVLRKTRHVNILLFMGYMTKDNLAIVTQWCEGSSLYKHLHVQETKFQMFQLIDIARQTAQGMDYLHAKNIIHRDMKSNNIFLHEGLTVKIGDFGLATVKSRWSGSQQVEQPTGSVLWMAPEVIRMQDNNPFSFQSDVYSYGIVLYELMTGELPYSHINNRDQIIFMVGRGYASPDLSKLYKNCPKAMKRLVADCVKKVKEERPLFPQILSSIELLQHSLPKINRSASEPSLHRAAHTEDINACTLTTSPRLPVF
# human Acetylcholinesterase (AChE), ACHE (gene 43), sequence (P22303 whole entry, looked up): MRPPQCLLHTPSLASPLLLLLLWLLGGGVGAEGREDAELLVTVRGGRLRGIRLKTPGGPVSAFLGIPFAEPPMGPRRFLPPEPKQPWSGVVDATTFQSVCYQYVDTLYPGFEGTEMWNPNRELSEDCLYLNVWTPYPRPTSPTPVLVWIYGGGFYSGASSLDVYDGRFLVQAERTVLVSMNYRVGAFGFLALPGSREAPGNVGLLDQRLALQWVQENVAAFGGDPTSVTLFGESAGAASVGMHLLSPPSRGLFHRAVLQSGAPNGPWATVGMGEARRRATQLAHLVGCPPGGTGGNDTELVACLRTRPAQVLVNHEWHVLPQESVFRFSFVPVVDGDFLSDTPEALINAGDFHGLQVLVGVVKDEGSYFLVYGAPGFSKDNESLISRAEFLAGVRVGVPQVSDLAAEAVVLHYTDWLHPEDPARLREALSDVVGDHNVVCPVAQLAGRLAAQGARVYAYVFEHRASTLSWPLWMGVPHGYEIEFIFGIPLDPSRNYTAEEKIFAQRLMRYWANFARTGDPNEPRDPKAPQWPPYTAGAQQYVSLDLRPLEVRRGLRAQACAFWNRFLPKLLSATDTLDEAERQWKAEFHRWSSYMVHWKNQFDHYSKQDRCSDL
# Androgen receptor (Homo sapiens), sequence (P10275 whole entry, looked up, the tested form may be a part): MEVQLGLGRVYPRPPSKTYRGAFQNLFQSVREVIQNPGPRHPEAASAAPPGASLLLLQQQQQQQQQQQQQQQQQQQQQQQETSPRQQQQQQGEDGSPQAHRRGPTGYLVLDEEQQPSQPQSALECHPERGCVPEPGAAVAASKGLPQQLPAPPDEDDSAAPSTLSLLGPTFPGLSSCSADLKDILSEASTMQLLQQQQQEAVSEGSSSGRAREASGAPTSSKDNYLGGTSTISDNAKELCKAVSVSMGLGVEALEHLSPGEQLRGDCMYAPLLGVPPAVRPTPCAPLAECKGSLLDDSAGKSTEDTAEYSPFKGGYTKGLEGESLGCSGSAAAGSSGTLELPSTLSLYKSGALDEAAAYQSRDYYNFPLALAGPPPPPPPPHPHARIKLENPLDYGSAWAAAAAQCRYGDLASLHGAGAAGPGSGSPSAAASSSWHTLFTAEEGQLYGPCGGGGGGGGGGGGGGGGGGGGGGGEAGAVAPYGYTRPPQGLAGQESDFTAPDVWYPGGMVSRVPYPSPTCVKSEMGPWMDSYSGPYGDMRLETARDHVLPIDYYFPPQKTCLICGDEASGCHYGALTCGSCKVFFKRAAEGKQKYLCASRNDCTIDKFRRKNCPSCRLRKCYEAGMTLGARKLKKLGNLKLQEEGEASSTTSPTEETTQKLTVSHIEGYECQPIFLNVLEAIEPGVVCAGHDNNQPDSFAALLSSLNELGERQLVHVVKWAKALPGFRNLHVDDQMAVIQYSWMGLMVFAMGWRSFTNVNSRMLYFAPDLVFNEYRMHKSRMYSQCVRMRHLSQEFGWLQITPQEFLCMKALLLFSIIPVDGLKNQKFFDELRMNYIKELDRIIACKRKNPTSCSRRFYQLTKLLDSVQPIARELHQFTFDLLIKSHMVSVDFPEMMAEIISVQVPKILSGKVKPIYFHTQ
# human CYP4F12, CYP4F12 (gene 66002), sequence (Q9HCS2 whole entry, looked up): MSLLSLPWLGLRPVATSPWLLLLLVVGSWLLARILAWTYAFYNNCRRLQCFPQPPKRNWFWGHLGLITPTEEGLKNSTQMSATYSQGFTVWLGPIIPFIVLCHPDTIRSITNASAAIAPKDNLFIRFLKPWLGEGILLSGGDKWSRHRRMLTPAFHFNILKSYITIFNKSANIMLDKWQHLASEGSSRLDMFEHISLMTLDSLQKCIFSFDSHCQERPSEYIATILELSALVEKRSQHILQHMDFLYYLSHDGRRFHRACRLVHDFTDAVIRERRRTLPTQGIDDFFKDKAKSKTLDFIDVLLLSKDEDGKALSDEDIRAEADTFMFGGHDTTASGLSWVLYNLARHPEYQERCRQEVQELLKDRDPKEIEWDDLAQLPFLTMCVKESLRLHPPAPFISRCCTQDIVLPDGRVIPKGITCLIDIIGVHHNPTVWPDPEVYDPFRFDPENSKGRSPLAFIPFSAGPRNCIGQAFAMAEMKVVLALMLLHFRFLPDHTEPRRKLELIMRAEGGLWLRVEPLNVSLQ
# Bile acid receptor (Homo sapiens), sequence (Q96RI1 whole entry, looked up): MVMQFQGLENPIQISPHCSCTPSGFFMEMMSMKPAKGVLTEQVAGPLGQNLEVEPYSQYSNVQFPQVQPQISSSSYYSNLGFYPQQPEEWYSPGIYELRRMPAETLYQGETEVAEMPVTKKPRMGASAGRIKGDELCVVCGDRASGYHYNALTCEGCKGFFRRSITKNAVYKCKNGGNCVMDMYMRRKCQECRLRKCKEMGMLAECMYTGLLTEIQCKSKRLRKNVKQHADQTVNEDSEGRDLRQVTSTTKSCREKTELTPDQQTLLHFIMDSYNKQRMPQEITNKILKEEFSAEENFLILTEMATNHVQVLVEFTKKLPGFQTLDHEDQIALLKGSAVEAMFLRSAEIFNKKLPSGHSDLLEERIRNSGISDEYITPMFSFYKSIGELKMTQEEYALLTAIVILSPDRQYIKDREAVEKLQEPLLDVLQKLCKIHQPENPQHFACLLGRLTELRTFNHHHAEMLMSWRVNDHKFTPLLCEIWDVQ
# rat Acetylcholinesterase (AChE), Ache (gene 83817), sequence (P37136 whole entry, looked up): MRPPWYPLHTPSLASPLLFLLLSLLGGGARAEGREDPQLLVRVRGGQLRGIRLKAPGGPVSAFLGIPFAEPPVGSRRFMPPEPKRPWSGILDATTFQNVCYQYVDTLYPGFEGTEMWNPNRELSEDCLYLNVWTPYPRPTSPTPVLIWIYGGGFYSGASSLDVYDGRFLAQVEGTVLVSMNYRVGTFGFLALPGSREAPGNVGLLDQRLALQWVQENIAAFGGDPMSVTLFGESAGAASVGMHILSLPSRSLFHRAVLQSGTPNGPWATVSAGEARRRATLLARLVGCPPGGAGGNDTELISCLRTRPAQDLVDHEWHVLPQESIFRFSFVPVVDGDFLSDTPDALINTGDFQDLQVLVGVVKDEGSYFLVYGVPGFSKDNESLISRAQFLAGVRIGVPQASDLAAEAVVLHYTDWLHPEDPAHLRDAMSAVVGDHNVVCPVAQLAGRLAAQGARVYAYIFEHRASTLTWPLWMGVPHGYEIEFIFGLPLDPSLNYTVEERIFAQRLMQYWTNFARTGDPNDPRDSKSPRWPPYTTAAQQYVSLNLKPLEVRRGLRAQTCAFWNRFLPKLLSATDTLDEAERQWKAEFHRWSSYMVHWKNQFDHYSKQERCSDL
# human Caspase 10 (CASP10), CASP10 (gene 843), sequence (Q92851 whole entry, looked up): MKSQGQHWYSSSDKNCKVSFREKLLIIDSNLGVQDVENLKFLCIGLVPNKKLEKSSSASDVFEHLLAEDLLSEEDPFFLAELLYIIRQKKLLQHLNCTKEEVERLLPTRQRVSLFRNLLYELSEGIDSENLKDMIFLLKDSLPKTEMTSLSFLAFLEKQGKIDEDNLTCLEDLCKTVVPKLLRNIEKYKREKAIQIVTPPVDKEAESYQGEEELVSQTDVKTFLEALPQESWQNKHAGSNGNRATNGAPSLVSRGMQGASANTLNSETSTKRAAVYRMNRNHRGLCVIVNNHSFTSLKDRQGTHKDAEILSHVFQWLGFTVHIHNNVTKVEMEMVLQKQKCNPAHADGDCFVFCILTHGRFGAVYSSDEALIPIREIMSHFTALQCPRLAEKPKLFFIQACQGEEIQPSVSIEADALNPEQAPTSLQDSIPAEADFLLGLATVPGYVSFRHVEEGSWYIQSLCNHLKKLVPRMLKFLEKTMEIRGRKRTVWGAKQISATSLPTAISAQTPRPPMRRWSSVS
# rat CYP2D1, Cyp2d1 (gene 266684), sequence (P10633 whole entry, looked up): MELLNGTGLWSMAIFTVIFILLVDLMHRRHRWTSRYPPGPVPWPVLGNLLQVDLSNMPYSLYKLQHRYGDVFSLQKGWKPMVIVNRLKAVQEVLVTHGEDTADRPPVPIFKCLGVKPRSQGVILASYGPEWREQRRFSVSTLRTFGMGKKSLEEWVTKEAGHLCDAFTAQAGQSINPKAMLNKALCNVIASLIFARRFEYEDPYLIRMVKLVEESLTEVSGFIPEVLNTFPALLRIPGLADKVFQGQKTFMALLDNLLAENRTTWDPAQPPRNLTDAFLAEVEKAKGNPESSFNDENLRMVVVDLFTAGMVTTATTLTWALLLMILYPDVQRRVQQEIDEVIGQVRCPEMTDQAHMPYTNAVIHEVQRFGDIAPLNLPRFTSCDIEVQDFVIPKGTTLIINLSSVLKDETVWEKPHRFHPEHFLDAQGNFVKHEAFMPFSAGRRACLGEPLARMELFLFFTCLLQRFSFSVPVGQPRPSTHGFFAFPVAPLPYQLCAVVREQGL
# human Androgen Receptor (AR), AR (gene 367), sequence (P10275 whole entry, looked up): as the sequence (P10275 whole entry, looked up, the tested form may be a part) above
structure (smiles),measurement,setting,value
Cc1nn(C)c(Oc2ccccc2)c1C=NOCc1ccc(C(=O)OC(C)(C)C)cc1,outcome,[1],inactive
same,outcome,[2],inactive
same,outcome,[3],inactive
C=C(C)C(=O)OCC(F)(F)C(F)(F)C(F)(F)C(F)F,outcome,[1],inactive
CCCCCCCCCCCCCC[P+](CCCC)(CCCC)CCCC,outcome,[1],inactive
same,AC50,"rat CYP2B1, gene 24300",6.5 µM (active)
same,AC50,[4],14.5 µM (active)
CCOC(=O)[C@@H](C)Oc1ccc(Oc2nc3ccc(Cl)cc3o2)cc1,outcome,[1],inactive
CC[C@H](c1ccc(O)cc1)[C@@H](CC)c1ccc(O)cc1,outcome,[1],inactive
same,AC50,[5],4.88 µM (active)
same,AC50,[6],38.5 µM (active)
same,outcome,[7],inactive
CCCCCCCCCCCCCCCCOS(=O)(=O)O,outcome,[1],inactive
same,AC50,[5],16.8 µM (active)
same,outcome,[8],inactive
same,AC50,[9],1.41 µM (active)
same,AC50,[10],6.6 µM (active)
CC1(C)C(=O)N(Br)C(=O)N1Br,outcome,[1],inactive
same,AC50,[11],2.18 µM (active)
same,outcome,[3],inactive
CC(=O)C1(C)CC2=C(CCCC2(C)C)CC1C (centres undefined),AC50,[1],158 µM (active)
Cc1cc(CCN2CCN(c3nsc4ccccc34)CC2)cc2c1NC(=O)CC2(C)C,outcome,[1],inactive
same,outcome,[5],inactive
same,outcome,[12],inactive
same,outcome,[6],inactive
same,outcome,[13],inactive
CC(C)CCCCCCc1ccc(OCCOCCO)cc1,outcome,[1],inactive
CCCN(C1CCN(C(=O)C2CCNCC2)CC1)[C@@H]1CCc2ccc(OC)cc2C1,outcome,[1],inactive
same,AC50,[5],35.2 µM (active)
NC(=O)c1nc(-c2cccc(-c3cc(F)ccc3OCC(F)(F)C(F)(F)F)c2)n[nH]1,outcome,[1],inactive
same,outcome,[11],inactive
same,outcome,[14],inactive
C=C(C)C(=O)OCCOC(=O)C(=C)C,outcome,[1],inactive
O=C(F)C(F)(F)C(F)(F)C(F)(F)C(F)F,outcome,[1],inactive
C=CC/C=C/C/C=C/C/C=C/C,outcome,[1],inactive
CCCCCCCCCC(=O)O,outcome,[1],inactive
same,AC50,[11],2.83 µM (active)
same,AC50,[15],19.7 µM (active)
same,outcome,[16],inactive
O=C(O)c1cccc(N(Cc2cccnc2)c2ccc(OC(F)F)c(OC(F)F)c2)c1,outcome,[1],inactive
same,AC50,[5],8.26 µM (active)
same,outcome,[6],inactive
same,outcome,[17],inactive
same,outcome,[18],inactive
